From PubChem BioAssay
D2 ag-1 = HTS Assay for Allosteric Agonists of the Human D2 Dopamine Receptor: Primary Screen for Agonists. HEK293 T-REx D2 cells, calcium flux agonist mode. activation, % at 2 µM. 340,000 compounds, 0.53% hits;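 active = activation over 3 SD above normal in the single-dose calcium agonist read, cut at about 30% in these data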; also: 0% is about no effect
Target sequence (P14416 whole entry, looked up): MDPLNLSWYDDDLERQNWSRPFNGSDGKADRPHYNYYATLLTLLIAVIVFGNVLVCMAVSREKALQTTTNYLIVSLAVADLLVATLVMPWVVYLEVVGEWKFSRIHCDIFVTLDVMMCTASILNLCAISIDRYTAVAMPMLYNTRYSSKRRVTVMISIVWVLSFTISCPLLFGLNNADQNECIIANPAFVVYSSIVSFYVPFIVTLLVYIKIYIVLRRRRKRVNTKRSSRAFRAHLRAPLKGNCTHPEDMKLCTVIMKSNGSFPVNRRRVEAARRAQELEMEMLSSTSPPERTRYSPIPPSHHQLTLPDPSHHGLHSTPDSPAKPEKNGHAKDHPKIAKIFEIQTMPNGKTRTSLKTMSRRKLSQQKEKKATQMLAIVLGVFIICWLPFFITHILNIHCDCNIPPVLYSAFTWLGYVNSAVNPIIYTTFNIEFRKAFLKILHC
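Tetracycline-induced HEK293 Trex cells with D2 receptor force-coupled to calcium signaling, plated overnight at 30 C and loaded with no-wash calcium dye. Calcium flux read kinetically for 180 s after compound addition; responses flag agonists.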
D2 PAM-1 = HTS Assay for Positive Allosteric Modulators of the Human D2 Dopamine Receptor: Primary Screen for Potentiators. potentiation, % at 10 µM. HEK293 T-REx D2, calcium flux, EC20 dopamine potentiation. D(2) dopamine receptor (Homo sapiens), P14416. 340,000 compounds, 0.34% hits;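 active = potentiation over 3 SD above the plate norm, cut at about 30% in these data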; also: 0% is about no effect
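Primary screen. Calcium kinetics in induced HEK293 T-REx D2 cells: compound pre-addition 180 s, EC20 dopamine, 180 s more.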
D2 antagonist = HTS Assay for Allosteric Antagonists of the Human D2 Dopamine Receptor: Primary Screen for Antagonists. D(2) dopamine receptor (Homo sapiens), P14416. HEK293 TREx D2 cells, calcium flux, dopamine EC80. inhibition, % at 10 µM. 340,000 compounds, 2% hits. AID 485344, 2010; in the data active = inhibition above about 30%; inactive = below that, where a call was filed; also: 0% is about no effect
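Dopamine at EC80 is the agonist stimulus; test compounds precede it by 180 s. Calcium flux read kinetically in a force-coupled, inducible HEK293 T-REx D2 cell line.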
D2 ag-2 = Beta-Arrestin HTS for Positive Allosteric Modulators of the Human D2 Dopamine Receptor: Agonists; D(2) dopamine receptor (Homo sapiens), P14416; DiscoveRx PathHunter D2 beta-arrestin, luminescence, 90 min; 100% = 57 uM dopamine signal; activation, % (test concentration not listed); 360,000 compounds, 0.084% hits; in the data active = activation above about 40%; inconclusive = between about 15% and that limit
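DiscoveRx PathHunter D2 beta-arrestin cells (2,100/well) attached overnight, then compound-stimulated 90 min at 37 C in HBSS/10 mM HEPES/0.1% Tween-20 buffer; beta-galactosidase complementation read by luminescence after 1 h at ambient temperature. Dopamine 57 uM final (EC100) as control.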
D2 PAM-2 = Beta-Arrestin HTS for Positive Allosteric Modulators of the Human D2 Dopamine Receptor: Potentiators; D(2) dopamine receptor (Homo sapiens), P14416; DiscoveRx D2 beta-arrestin cells, luminescence, 90 min; 100% = 57 uM dopamine signal; potentiation, % (test concentration not listed); 360,000 compounds, 0.23% hits; AID 624464, 2012; in the data active = potentiation above about 50%; inconclusive = mostly about 30% to 49%
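PathHunter beta-arrestin assay in DiscoveRx D2 cells. Compounds were added with an EC20 of dopamine (50 nM final) for 90 min at 37 deg C. Luminescence was read 1 h after detection reagent, with 57 uM dopamine as the EC100 control.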
D3 ag = qHTS of D3 Dopamine Receptor Agonist: D3 Dopamine Receptor B-arrestin Agonist Confirmatory Assay | shares compounds with D2 ag-1 | DiscoveRx D3 beta-arrestin cells, luminescence, 90 min | Potency, µM (highest dose often 76.9 µM), without a hit: at the top dose activation, usual class: activators | 2,300 compounds, 4% hits | AID 720506, 2013;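 also: potency is read from the fitted curve at half-maximal effect; 100% = dopamine control response; nearly all actives have a fitted effect of over 70% in size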
D2 ag-3 = qHTS of D3 Dopamine Receptor Agonist: D2 Dopamine Receptor B-arrestin Agonist Counterscreen. shares compounds with D2 ag-1. DiscoveRx PathHunter D2 beta-arrestin, luminescence, 90 min; response scale: percent relative to full dopamine signal. Potency, µM (top dose mostly 76.9 µM), inactives show at the top dose activation, usual class: activators. 2,300 compounds, 5.9% hits; also: potency is read from the fitted curve at half-maximal effect; % of control where 0% means no effect; nearly all actives have a fitted effect of over 70% in size
The depositor's hits bear a star. Sampled rows, rich in hits. Any-hit rate of the full collection: about 2.4%. Unless noted, calls follow the shape of the dose curve; as a rule, active = well fitted activation curve with a large enough effect; inconclusive = small, poorly fitted or top-dose-only effect; inactive = flat fitted curve, though single readings scatter.

For CCN1CCc2c(sc(NC(=O)c3ccc(C(=O)c4ccccc4)cc3)c2C(N)=O)C1 the results were D2 ag-1 74*, D2 PAM-1 -19, D2 antagonist 5, D2 ag-2 -3, D2 PAM-2 -9, D3 ag -8% and D2 ag-3 2%.
CCCn1c(N)c(C(c2ccc(C(=O)OC)cc2)N2CCN(c3ccccc3)CC2)c(=O)[nH]c1=O (configuration not stated) was read as D2 ag-1 48*, D2 PAM-1 -8, D2 antagonist 16, D2 ag-2 -1, D2 PAM-2 -5, D3 ag 5% and D2 ag-3 11%.
O=C(COc1ccccc1Cl)NNC(=O)Cn1[nH]c(=O)c2ccccc2c1=O was read as D2 ag-1 0, D2 PAM-1 9, D2 antagonist 0, D2 ag-2 -3, D2 PAM-2 -1, D3 ag -5% and D2 ag-3 -7%.
Screening CCOC(=O)C1CCN(Cc2ccc(OCc3ccccc3)cc2)CC1 returned D2 ag-1 68*, D2 PAM-1 -19, D2 antagonist 59*, D2 ag-2 11, D2 PAM-2 0, D3 ag 0% and D2 ag-3 inconclusive.
Screening Cc1ccc(OCCN2CCOCC2)cc1C returned D2 ag-1 0, D2 PAM-1 -3, D2 antagonist -10, D2 ag-2 -1 and D2 PAM-2 -13.
`CCCCNC(=O)C(CC)(ONc1ccccc1C(F)(F)F)c1ccccc1` (configuration not stated) gave D2 ag-1 0, D2 PAM-1 7, D2 antagonist -10, D2 ag-2 -3, D2 PAM-2 -16, D3 ag -3% and D2 ag-3 9%.
`CN1C(=O)/C(=C/c2ccc(OCc3ccc(F)cc3)cc2)N(C)C1=S` gave D2 ag-2 -4 and D2 PAM-2 -1.
O=C(CNCc1ccco1)Nc1ccc(Oc2ccccc2)cc1 was read as D2 ag-1 -1, D2 PAM-1 2, D2 antagonist -7, D2 ag-2 0 and D2 PAM-2 -12.
Cc1ccc2oc(C(F)(F)C(F)F)cc(=O)c2c1 was read as D2 ag-1 0, D2 PAM-1 7, D2 antagonist 1, D2 ag-2 -3 and D2 PAM-2 -5.
`OC(COC(c1ccccc1)c1ccccc1)CN1CCN(c2ccccn2)CC1` (configuration not stated) gave D2 ag-1 77*, D2 PAM-1 -19, D2 antagonist 78*, D2 ag-2 13, D2 PAM-2 -15, D3 ag 4.5µM* and D2 ag-3 inconclusive.
For CCOC(=O)C1CCN(Cc2ccc(N(C)C)cc2)CC1 the results were D2 ag-1 42*, D2 PAM-1 -19, D2 antagonist 28, D2 ag-2 2, D2 PAM-2 -7, D3 ag -27% and D2 ag-3 12%.
For Cc1ccn(CC(=O)N2CCCC(N3CCN(c4cccc(C(F)(F)F)c4)CC3)C2)n1 (configuration not stated) the results were D2 ag-2 -1 and D2 PAM-2 -24.
CCCn1c(SCC(=O)NCCc2ccccc2)nnc1-c1cccnc1 was read as D2 ag-2 -1 and D2 PAM-2 -20.
For CCOC(=O)N1CCN(Cc2ccc3ccccc3c2)CC1 the results were D2 ag-1 34*, D2 PAM-1 -6, D2 antagonist 21, D2 ag-2 2, D2 PAM-2 -32, D3 ag -3% and D2 ag-3 26%.
Cc1cc(OCC(=O)NCC2(N3CCN(C)CC3)CCCCC2)cc(C)c1Cl was read as D2 ag-1 8 and D2 PAM-1 -16.
For COc1ccc(C(=O)NCN2CCN(c3ccccc3)CC2)cc1OC the results were D2 ag-1 64*, D2 PAM-1 -20, D2 antagonist 23, D2 ag-2 9, D2 PAM-2 7, D3 ag 1% and D2 ag-3 22%.
`CCOc1ccc(NC(=O)CCN2CCN(c3ccccc3OC)CC2)cc1` gave D2 ag-1 27, D2 PAM-1 -28, D2 antagonist 61*, D2 ag-2 1, D2 PAM-2 -31, D3 ag -7% and D2 ag-3 4%.
CCCn1c(SCC(=O)c2ccc3c(c2)NC(=O)CO3)nc2ccccc21 was read as D2 ag-1 5, D2 PAM-1 -7, D2 antagonist 2, D2 ag-2 0, D2 PAM-2 -1, D3 ag -2% and D2 ag-3 5%.
Screening COc1ccc(S(=O)(=O)N2CCCCCC2)cc1NC(=O)Cc1ccccc1 returned D2 ag-1 1, D2 PAM-1 3, D2 antagonist -1, D2 ag-2 -5 and D2 PAM-2 -3.
For Cc1[nH]n(-c2ccc(F)cc2)c(=O)c1/C=N/c1sc2c(c1C#N)CCCC2 the results were D2 ag-1 53*, D2 PAM-1 -13, D2 antagonist 11, D2 ag-2 5, D2 PAM-2 -13, D3 ag inconclusive and D2 ag-3 15%.
For CCC(C(=O)Nc1cccc(C#N)c1)n1c(=O)c(-c2ccccc2NC(C)=O)nc2ccccc21 (configuration not stated) the results were D2 ag-1 0 and D2 PAM-1 6.
`CCN1CCc2c(C#N)c(N3CCCCC3)nc(NCc3ccccc3)c2C1` gave D2 ag-1 0, D2 PAM-1 -22, D2 antagonist 11, D2 ag-2 -2 and D2 PAM-2 -28.
`O=S(=O)(c1ccc(F)cc1)N1CCC(O)(c2ccc3c(c2)OCO3)CC1` gave D2 ag-1 -1, D2 PAM-1 6, D2 antagonist 1, D2 ag-2 0 and D2 PAM-2 -12.
